Source: PubChem
Methyltransferases – Primary Screen for Target Class Profiling of Small Molecule Inhibitors of Methyltransferases; purified enzyme, MTase-Glo SAH luminescence; stronger effect = lower value; 3.9% of 25,000 active; calls only at 40 µM; call rule not given here
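Each enzyme was assayed with SAM and its substrate. SAH formation detected by MTase-Glo luminescence; single-point 40 uM screen[…].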
Active calls of the source: *; i = inactive; + = active, no number; ! = not confirmed by another sample. The sample as a whole holds a higher share of hits than the screen did. % is scaled to controls: 0 for no effect and ±100 for the full control effect.

SMILES	Methyltransferases
CCOCCCNC(=O)N1Cc2ccccc2-n2cccc2C1c1ccccc1C (stereo not drawn)	i
O=C(Nc1ccc(F)cc1)N1Cc2ccccc2-n2cccc2C1c1cccc(Cl)c1 (stereo not drawn)	i
CCOC(=O)Cc1ccc(NC(=O)N2Cc3ccccc3-n3cccc3C2c2ccc(CC)cc2)cc1 (stereo not drawn)	i
Cc1ccc(NC(=O)N2Cc3ccccc3-n3cccc3C2c2ccccc2)c(C)c1 (stereo not drawn)	i
CN(C)c1ccc(C2c3cccn3-c3ccccc3CN2C(=O)Nc2ccc(F)c(Cl)c2)cc1 (stereo not drawn)	i
COc1cccc(CNC(=O)N2Cc3ccccc3-n3cccc3C2c2ccc(C(C)C)cc2)c1 (stereo not drawn)	i
COc1ccc(C2c3cccn3-c3ccccc3CN2C(=O)Nc2cccc(SC)c2)cc1OC (stereo not drawn)	i
Cc1ccc(NC(=O)N2Cc3ccccc3-n3cccc3C2c2cccs2)c(C)c1 (stereo not drawn)	i
Cc1[nH]nc2ccc(-c3cncc(OC[C@@H](N)Cc4c[nH]c5ccccc45)c3)cc12	+
Cn1nc(-c2ccc(F)cc2)cc1[C@H]1CN2CC[C@H]1C[C@@H]2CNC(=O)c1cccs1	i
Cc1ccc(NC(=O)N2Cc3ccccc3-n3cccc3C2c2ccccc2Cl)cc1C (stereo not drawn)	i
CCC1c2cccn2-c2ccccc2CN1C(=O)Nc1cc(C)ccc1C (stereo not drawn)	i
CC(=O)NCCc1c[nH]c2ccccc12	i
C=C[C@H]1[C@H](O[C@@H]2O[C@H](CO)[C@@H](O)[C@H](O)[C@H]2O)OC=C2C(=O)OCC[C@H]21	i
CN(C)c1cc2c(cc1Sc1nc3c(N)nccc3n1CCNCC(C)(C)C)OCO2	+
CSc1ccc(C2c3cccn3-c3ccccc3CN2C(=O)Nc2ccc(C)cc2Cl)cc1 (stereo not drawn)	i
Cc1ccc(NC(=O)N2Cc3ccccc3-n3cccc3C2C(C)C)cc1C (stereo not drawn)	i
COc1cccc(NC(=O)N2Cc3ccccc3-n3cccc3C2c2ccc(SC)cc2)c1 (stereo not drawn)	i
CCCCCOc1cc2c(cc1-c1cc(/C=C/C(=O)O)ccc1O)C(C)(C)CCC2(C)C	+
COc1cc(C(=O)O[C@H]2[C@@H]3C=CO[C@@H](O[C@@H]4O[C@H](CO)[C@@H](O)[C@H](O)[C@H]4O)[C@@H]3[C@@]3(CO)O[C@@H]23)ccc1O	+
O=C(Nc1ccccc1)N1Cc2ccccc2-n2cccc2C1c1cc(F)cc(F)c1 (stereo not drawn)	i
CC[C@@H](CO)NC(=O)[C@@H]1C=C2c3cccc4c3c(cn4C)C[C@H]2N(C)C1	+
O=C(NC1CCCC1)N1Cc2ccccc2-n2cccc2C1c1ccc(F)cc1 (stereo not drawn)	i
CCOC(=O)CC1(NC(=O)N2Cc3ccccc3-n3cccc3C2c2cccs2)CCCCC1 (stereo not drawn)	i
Cc1c(Cl)cccc1NC(=O)N1Cc2ccccc2-n2cccc2C1C(C)C (stereo not drawn)	i
SMILES	Methyltransferases
[Cl-].[Cl][Pt].[NH2-].[NH2-].c1ccncc1	+
CCC1c2cccn2-c2ccccc2CN1C(=O)Nc1ccc(OC)cc1 (stereo not drawn)	i
CCC1c2cccn2-c2ccccc2CN1C(=O)Nc1ccc(OC)c(OC)c1 (stereo not drawn)	i
COc1ccc(NC(=O)N2Cc3ccccc3-n3cccc3C2c2cccc(C)c2)cc1OC (stereo not drawn)	i
CSc1cccc(NC(=O)N2Cc3ccccc3-n3cccc3C2c2cccs2)c1 (stereo not drawn)	i
C[C@H]1CCCC(=O)CCC/C=C/c2cc(O)cc(O)c2C(=O)O1	+
COc1ccc(C)cc1NC(=O)N1Cc2ccccc2-n2cccc2C1c1cc(F)cc(F)c1 (stereo not drawn)	i
CCCN(CCC)C1CCc2ccc(O)cc2C1 (stereo not drawn)	+
CC(C)[C@@H](CN1CC[C@@](C)(c2cccc(O)c2)[C@@H](C)C1)NC(=O)[C@H]1Cc2ccc(O)cc2CN1	i
NCCc1c[nH]c2ccccc12	+
CCOc1ccc(NC(=O)N2Cc3ccccc3-n3cccc3C2c2cccs2)cc1 (stereo not drawn)	i
Cc1ccc(Cl)cc1NC(=O)N1Cc2ccccc2-n2cccc2C1c1ccc(N(C)C)cc1 (stereo not drawn)	i
CN(C)c1ccc(C2c3cccn3-c3ccccc3CN2C(=O)Nc2ccc(F)cc2)cc1 (stereo not drawn)	i
Cc1cccc(C2c3cccn3-c3ccccc3CN2C(=O)Nc2ccc(C)c(C)c2)c1 (stereo not drawn)	i
Cc1ccccc1C1c2cccn2-c2ccccc2CN1C(=O)Nc1ccc(Br)cc1 (stereo not drawn)	i
CN(CCc1ccccn1)C[C@H]1CN2CC[C@H]1C[C@@H]2CNC(=O)c1ccco1	i
COc1cccc(CNC(=O)N2Cc3ccccc3-n3cccc3C2c2ccccc2Cl)c1 (stereo not drawn)	i
COc1ccc(C2c3cccn3-c3ccccc3CN2C(=O)Nc2ccc(F)cc2)cc1OC (stereo not drawn)	i
CC1c2cccn2-c2ccccc2CN1C(=O)Nc1ccc(F)cc1 (stereo not drawn)	i
CCOc1ccc(C2c3cccn3-c3ccccc3CN2C(=O)Nc2ccccc2CC)cc1 (stereo not drawn)	i
CCCNC(=O)N1Cc2ccccc2-n2cccc2C1c1ccc(OC)c(OC)c1 (stereo not drawn)	i
CC1c2cccn2-c2ccccc2CN1C(=O)Nc1ccccc1C(F)(F)F (stereo not drawn)	i
Cc1cc(C)cc(NC(=O)N2Cc3ccccc3-n3cccc3C2c2cccc(Cl)c2)c1 (stereo not drawn)	i
C=C[C@H]1CN2CC[C@H]1C[C@@H]2[C@@H](O)c1ccnc2ccccc12	i
CCOc1ccc(C2c3cccn3-c3ccccc3CN2C(=O)Nc2ccccc2C)cc1 (stereo not drawn)	i
SMILES	Methyltransferases
CC1CCCCCC(=O)c2c(O)cc(O)cc2CC(=O)O1 (stereo not drawn)	i
CCCN(CCC)[C@@H]1CCc2ccc(O)cc2C1	i
CCCN1CC[C@@H]2c3cc(O)ccc3CC[C@@H]21	+
CSc1ccc(C2c3cccn3-c3ccccc3CN2C(=O)NCc2ccccc2)cc1 (stereo not drawn)	i
COC(=O)CCNC(=O)N1Cc2ccccc2-n2cccc2C1c1cccc(Cl)c1 (stereo not drawn)	i
CN(N=O)c1ccc(O)c(O)c1	+
Cc1ccc(NC(=O)N2Cc3ccccc3-n3cccc3C2c2ccccc2Cl)cc1 (stereo not drawn)	i
CCc1ccccc1NC(=O)N1Cc2ccccc2-n2cccc2C1c1ccccc1 (stereo not drawn)	i
Clc1ccc([C@]23CNC[C@H]2C3)cc1Cl	+
